In PubChem BioAssay AID687031 (Broad Institute, 2013):
Among all 1,400 compounds or so, about 50 (4%) were called active.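 How the source made its calls: active means fitted curve reaches 30% CPE protection at or below the top valid dose, with every test run called active; inconclusive means test runs disagree, some active and some not; inactive means every test run inactive, including effects in the wrong direction.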 The list is a sample of the results. Measured potencies and affinities stand elsewhere.

experiment: antiviral rescue of DENV2-infected BHK-21 cells – cell-based, ATP luminescence, cherry-pick, dose response (AID 687031); details: BHK-21 DENV2 CPE protection, 5 d; series mostly up to 19.5 µM; CPE protection (higher = active): at the top concentration;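 further: 0% = infected DMSO wells and 100% = uninfected cell wells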

CPE protection (higher = active), inactive:
Cc1ccccc1-c1ccc(C2[C@@H]3CN(C(=O)Cc4ccncc4)C[C@H]2N3)cc1 (some centres undefined) -5.08% [at 21 µM]
COc1cccc(-c2ccc3c(c2)[C@H]2[C@H](CCN2S(=O)(=O)c2cn(C)cn2)[C@@H](CO)N3)c1 -4.08%
COc1cccc(NC(=O)N2[C@@H]3CNC[C@H]2C3c2ccc(-c3ccccc3)cc2)c1 (some centres undefined) -7.29% [at 21 µM]
CS(=O)(=O)N1[C@@H]2CNC[C@H]1C2c1ccc(-c2ccccc2)cc1 (some centres undefined) 1.08%
C[C@@H]1CN([C@H](C)CO)C(=O)c2cccc(NC(=O)Nc3ccc4c(c3)OCO4)c2O[C@H]1CN(C)C(=O)Nc1ccccc1 -7.43%
CCOC(=O)CC[C@H](NC(=O)Cn1cnc2c(OCc3ccccc3)ncnc21)C(=O)OCC -6.24%
COc1ccc(C(CNC(=O)COc2cc(C)ccc2Cl)N2CCCCC2)cc1 (centres undefined) -7.55%
COc1ccc2o/c(=N\O)c(C(=O)Nc3ccc(C)cc3)cc2c1 21.5%
COc1cc(S(=O)(=O)NCc2ccncc2)c(OC)cc1Br -11.7%
CO[C@@H]1CN(C)C(=O)c2ccc(NC(=O)CC(F)(F)F)cc2OC[C@H](C)N(C(C)=O)C[C@@H]1C 9.73%
O=C1Nc2ccccc2C(=O)N(C2CCCC2)C1C(=O)NC1CC1 (centres undefined) -7.26%
O=C1Nc2ccccc2SC1c1ccccc1 (centres undefined) 22.8%
C[C@@H]1CN([C@H](C)CO)C(=O)c2cc(N(C)C)ccc2O[C@@H](C)CCCCO[C@@H]1CN(C)C(=O)CCC(F)(F)F 6.42%
OC(COc1ccc(Cl)cc1Cl)Cn1ccnc1 (centres undefined) 2.84%
Cc1nccn1CC(O)COc1ccc(Cl)cc1Cl (centres undefined) -6.74%
CCC(C(=O)Nc1c(C)cccc1C)n1c(-c2ccc(=O)[nH]c2)nc2ccccc21 (centres undefined) 6.71%
O=C(NCc1ccc2c(c1)OCO2)C(=O)NCC1OCCCN1S(=O)(=O)c1ccccc1 (centres undefined) -15.4%
Cc1ccc(C(=O)NCC(=O)Nc2ccc(S(=O)(=O)Nc3cc(C)nc(C)n3)cc2)cc1 -0.439%
O=C(C[C@H]1CC[C@@H]2[C@H](COC[C@H](O)CN2C(=O)Cc2ccccc2)O1)NC1CCCC1 2.96% [at 21 µM]
Cc1ccc(S(=O)(=O)Nc2cccc(C(=O)NCCCn3ccnc3)c2)cc1F -1.15%
CCOC(=O)N1CCC(NS(=O)(=O)c2ccc(C#N)cc2)CC1 -10.4%
CCOC(=O)N1CCC(NC(=O)c2cccc3c2C(=O)N(CCOC)C3)CC1 8.32%
CC(C)OC(=O)c1ccc(NCc2cc(O)ccc2O)cc1 -7.2%
CCOC(=O)N1C=CC=C[C@@H]2[C@@H](N3C(=O)c4ccccc4C3=O)C(=O)N21 -9.2%
COc1ccc(C2CC(c3cccs3)=NN2C(=O)CCC(=O)O)cc1OC (centres undefined) -2.94%
COc1ccc(NC(=O)Nc2cccc3c2O[C@H](CN(C)C(=O)Nc2ccc(OC)cc2)[C@@H](C)CN([C@@H](C)CO)C3=O)cc1 -19.9%
Cc1cccnc1 -1.59%
Cc1ccccc1NS(=O)(=O)c1ccc(S(=O)(=O)N2CCCC2)cc1 2.34%
CC(=O)N1c2ccc(S(=O)(=O)NCCC(=O)N3CCCC(C)C3)cc2CC1C (centres undefined) -15.9%
CCOc1ccc(C(=O)Nc2ccc(CN3CCOCC3)cc2)cc1Cl 2.94%
Cc1ccc(NC(=O)C2CCCCC2)cc1C 14.2%
Brc1ccc(OCc2nnc(SCC3CCCCC3)o2)cc1 1.56%
N#CCSc1ccccc1NC(=O)CN1C(=O)C(=O)N(Cc2ccccc2)C1=O -15.2%
COCCNC(=O)CCC1CCN(Cc2ccc(-c3ccccc3)cc2)CC1 -10.3%
COc1ccccc1N1CCN(S(=O)(=O)CCNC(=O)CCc2ccccc2)CC1 5.74%
C[C@@H]1CN([C@H](C)CO)C(=O)Cc2cc(NC(=O)CCCCCC(=O)Nc3ccccc3N)ccc2O[C@@H]1CN(C)Cc1ccc(Cl)c(Cl)c1 -2.74%
CCc1nc2c(OCCc3cccc(OC)c3)cccn2c1N(C)C(=O)c1ccc(C)cc1 3.2%
CN1[C@@H]2Cn3c(ccc(C4=CCCC4)c3=O)[C@H]1[C@@H](C(=O)N1CCCCC1)[C@@H]2CO 21.2%
CCCN1[C@H](C(=O)OC)[C@@H](CO)[C@@H]2Cn3c(ccc(C4=CCCC4)c3=O)[C@@H]21 8.66%
O=C(Nc1ccc2c(c1)OCCO2)c1cccc(C(=O)Nc2ccc3c(c2)OCCO3)c1 16.2%
O=C(COC(=O)CNC(=O)c1ccc(Cl)cc1)Nc1ncc(C(F)(F)F)cc1Cl 9.18%
Cc1ccccc1OCC(=O)OCC(=O)NCCNC(=O)COC(=O)COc1ccccc1C 7.36%
CC1CC(C)CN(C(=O)COC(=O)c2nccnc2N)C1 (centres undefined) 8.89%
O=C(COc1ccc(-c2nnco2)cc1)NCc1ccccc1Cl -5.13%
Cc1ccccc1S(=O)(=O)N1[C@H](C#N)[C@H](c2ccccc2)[C@@H]1CO 7.31% [at 21 µM]
CN1C(=O)c2cc(NC(=O)NC3CCCC3)ccc2OC[C@H]2O[C@@H](CC(=O)NCC3CC3)CC[C@@H]21 -8.11% [at 23.5 µM]
Cc1ccccc1-c1cnc(C(O)c2cccc(C)c2C)[nH]1 (centres undefined) 8.04%
CC(C)c1ccc(S(=O)(=O)N2CCN(C(=O)n3ccnc3)CC2)cc1 3.32%
CC(=O)Nc1cc(-c2ccc(C(=O)NC3CC3)cc2)cn2c(-c3cccc(C(F)(F)F)c3)cnc12 -8.05%
COc1ccc(C(CNC(=O)CCNC(=O)c2ccc(Br)cc2)N2CCOCC2)cc1 (centres undefined) 10.9%
Cc1ccc(NC(=O)C2(c3cccs3)CCOCC2)cc1C 16.6%
Cc1ccccc1-c1csc(C(C)(O)c2ccccc2)n1 (centres undefined) 16.6%
O=C(c1cc(C2CC2)on1)N1CCCC(N2CCN(c3cccc(C(F)(F)F)c3)CC2)C1 (centres undefined) 8.43%
O=C(c1ccncc1)N1CCCC(N2CCN(c3cccc(C(F)(F)F)c3)CC2)C1 (centres undefined) 22.6%
CN(CC(=O)Nc1ccc(Cl)cc1)C(=O)CCc1nc2sc3c(c2c(=O)[nH]1)CCCC3 -2.63%
CC#CCN1C(=O)N[C@@H](c2ccccc2)C(C(=O)OC)=C1C -2.29%
COC(=O)[C@@H]1[C@H](CCc2ccccc2)NC(=O)N(Cc2ccccc2)[C@@H]1C -7.83%
O=S(=O)(NN=Cc1cccc(Cl)c1)c1ccccc1 -10.2%
Cc1ccc2c(COC(=O)CNC(=O)c3ccccc3)cc(=O)oc2c1 -8.55%
COc1cc(OC)cc(C(=O)NCCC(c2ccccc2)c2ccccc2)c1 -16.4%
Cc1noc(C)c1NC(=O)Nc1ccc2c(c1)C(=O)N([C@@H](C)CO)C[C@@H](C)[C@@H](CN(C)C)OCCCC[C@@H](C)O2 -7.08%
C[C@@H]1CN([C@H](C)CO)C(=O)c2cc(NC(=O)c3ccccc3)ccc2O[C@@H](C)CCCCO[C@@H]1CN(C)S(=O)(=O)c1ccc(F)cc1 14.4%
C[C@@H]1CCCCO[C@@H](CN(C)S(=O)(=O)c2ccc(F)cc2)[C@@H](C)CN([C@@H](C)CO)C(=O)c2cc(NC(=O)c3ccccc3)ccc2O1 -0.86%
Cc1noc(C)c1NC(=O)Nc1ccc2c(c1)C(=O)N([C@@H](C)CO)C[C@@H](C)[C@@H](CN(C)Cc1ccccc1)OCCCC[C@@H](C)O2 18.2%
